Bioassay records: PubChem, several laboratories
A selection: hits, their analogues and other compounds. The true share with any hit is near 1.9%.
PrPC surface inh: cell surface PrPC inhibition, primary TR-FRET screen; TR-FRET read-out; inhibition, % at 13.8 µM; P04156; 0.43% of 370,000 active; AID 720596; in the data active means inhibition above about 24%; further: 0% = median of the test wells and 100% = reference compound wells
BJeLR lethal: BJeLR cell viability loss. 0.17% of 300,000 active. BJeLR (HRASV12) viability, CellTiter-Glo ATP luminescence, 48 h. AID 1554. inhibition, % (concentration not given with the values); in the data active means inhibition above about 50%; inconclusive means no clear call, values can overlap the other calls
PrP UTR inh: suppresses PrP 5' UTR mRNA reporter expression; cell-based PrP 5' UTR mRNA reporter, plate reader; inhibition, % (test concentration not listed); 0.35% of 340,000 active; AID 488862; in the data active means inhibition above about 52%; further: 0 = median of the neutral control wells
PriA SSB inh: blocks PriA binding to SSB C-terminal tail. AlphaScreen SSBct-PriA binding, biotinylated peptide. inhibition, % at 33 µM. 0.6% of 430,000 active; in the data active means inhibition mostly above about 37%, no sharp cut-off; inactive means mostly below about 20%;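 further: plate controls were negative control peptide for no effect and reference peptide for full effect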
PfHsp40 yeast: restores yeast growth despite PfHsp40 toxicity | 0.68% of 340,000 active | growth rescue, % at 12.5 µM | S. cerevisiae expressing PfHsp40, growth rescue, ATP luminescence; in the data active means growth rescue above about 28%, passing the limit was not always enough; inconclusive means no clear call, values can overlap the other calls;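 further: yeast W303a lacking pdr1 and pdr3 grown in galactose medium; growth measured after three days at 30 °C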
RecA intein inh: inhibitors of M. tuberculosis RecA intein splicing. cell-free RecA intein splicing, fluorescence. inhibition, % (no concentration beside the values). 0.75% of 290,000 active. AID 2221; in the data active means inhibition above about 30%; inconclusive means no clear call, values can overlap the other calls;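 further: 0% = vehicle wells and 100% = reference inhibitor control wells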
Target sequence (P9WHJ3 whole entry, looked up): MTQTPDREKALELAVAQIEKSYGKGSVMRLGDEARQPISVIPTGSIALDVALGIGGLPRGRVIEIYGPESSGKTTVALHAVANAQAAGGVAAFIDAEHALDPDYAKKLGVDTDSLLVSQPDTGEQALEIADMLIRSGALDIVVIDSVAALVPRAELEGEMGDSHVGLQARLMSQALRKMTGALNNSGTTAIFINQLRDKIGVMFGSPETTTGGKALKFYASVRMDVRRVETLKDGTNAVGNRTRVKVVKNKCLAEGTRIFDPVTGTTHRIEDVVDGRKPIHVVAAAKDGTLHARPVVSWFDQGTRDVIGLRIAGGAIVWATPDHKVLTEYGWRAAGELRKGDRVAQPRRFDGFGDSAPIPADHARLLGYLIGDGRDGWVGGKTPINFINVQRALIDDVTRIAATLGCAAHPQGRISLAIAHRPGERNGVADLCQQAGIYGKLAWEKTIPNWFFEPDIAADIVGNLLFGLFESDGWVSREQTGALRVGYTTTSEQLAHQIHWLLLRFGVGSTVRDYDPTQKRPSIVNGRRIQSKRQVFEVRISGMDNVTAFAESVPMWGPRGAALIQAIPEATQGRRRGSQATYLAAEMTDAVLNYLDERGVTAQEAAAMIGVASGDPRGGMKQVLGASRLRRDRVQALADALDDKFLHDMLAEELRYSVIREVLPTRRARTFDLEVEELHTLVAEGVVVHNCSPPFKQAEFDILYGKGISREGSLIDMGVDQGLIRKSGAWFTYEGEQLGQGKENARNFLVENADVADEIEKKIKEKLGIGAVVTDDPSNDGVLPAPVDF
An asterisk follows results filed as active; i = inactive; ? = inconclusive; . = no result given; ! = a repeat was not active.

SMILES	PrPC surface inh	BJeLR lethal	PrP UTR inh	PriA SSB inh	PfHsp40 yeast	RecA intein inh
COc1cc([C@@H]2c3cc4c(cc3[C@@H](O[C@@H]3O[C@@H]5CO[C@@H](C)O[C@H]5[C@H](O)[C@H]3O)[C@H]3COC(=O)[C@H]23)OCO4)cc(OC)c1O	-4	11	-3	-6	0	3
CC(C)n1nccc1-c1nnc(NC(=O)CCSc2ccc(Cl)cc2)o1	.	.	.	-4	.	.
COC(=O)C1=C(c2ccccc2OCc2ccccc2)C[C@@H]2CC[C@H]1N2C(=O)NCc1ccc(N(C)C)cc1	8	.	-9	53*	2	.
C/C(=N\NC(=O)c1cc(C)nc2ccccc12)c1ccccn1	3	.	30	.	0	.
NNc1nc(-c2ccccn2)cs1	.	.	.	130*	.	.
Oc1c(Br)cc(Br)cc1CNc1cnc2ccccc2c1	0	-2	-5	-1	1	2
Cc1ccccc1NC(=S)N/N=C1\CC(C)(C)Oc2ccc(O)cc21	-5	-10	-11	.	6	-34
O=C(N[C@@H](Cc1ccccc1)C(=O)N[C@@H](Cc1ccccc1)C(=O)O)OCc1ccccc1	-4	8	-25	-23	-1	-2
O=C(NCCNC(=O)c1cccc2ccccc12)c1ccc(NC(=O)C2CC2)cc1	.	.	.	-19	.	.
COc1cc(C(=O)OCC(=O)c2cccc3ccccc23)cc(OC)c1O	.	.	.	-3	.	.
COCCN1CCCc2ccc(NS(=O)(=O)c3cc(Cl)ccc3C)cc21	.	.	.	57*	.	.
O=C(Nc1nncs1)c1cc(Cl)ccn1	.	.	.	124*	.	.
O=C(Cc1cc(=O)[nH]c(SCc2ccccc2)n1)NCc1cccs1	.	.	.	-22	.	.
O=C1CS[C@@H](c2ccc(Cl)cc2)N1c1ccccc1	.	.	.	-22	.	.
COc1cccc(-n2ccnc2SCC(=O)Nc2ccccc2C(F)(F)F)c1	.	.	.	44*	.	.
COc1ccc(OCC(=O)NNC(=S)NC(=O)C2CCCCC2)cc1	0	-4	0	.	346*	.
O=C(Nc1cccc(Cl)c1)Nc1nc(CC(=O)N2CCN(Cc3ccccc3)CC2)cs1	.	.	.	0	.	.
O=C(NC1CCCC1)C1CCC(Cn2c(=O)c3ccccc3n(Cc3cccc(Cl)c3)c2=O)CC1 (stereo not drawn)	.	.	.	9	.	.
O=[N+]([O-])c1cc(-c2nnc(Nc3ccccc3)c3ccccc23)ccc1N1CCOCC1	-10	10	-13	6	-1	.
COCCNC(=O)/C(C#N)=C/c1ccc2c(c1)OCO2	-2	-1	-1	0	-1	-1
CC(C)N=C1CC(C)(C)CC(=O)C1=C(O)CCCN1C(=O)c2ccccc2C1=O	.	.	.	-1	.	.
O=C(CSc1nnc(Cc2ccccc2)o1)Nc1nc(-c2ccccc2)cs1	.	.	.	1	.	.
O=C(COc1coc(CN2CCN(c3ccccc3)CC2)cc1=O)Nc1ccc(F)cc1	5	-6	-13	46*	1	-1
CCOC(=O)c1cccc(NC(=O)Nc2ccc(OCC)cc2)c1	10	4	-8	2	-1	-2
Nc1nonc1C(=O)NCCN=Cc1cc(Cc2ccccc2)cc(Br)c1O	.	1	-21	-13	702*	1
SMILES	PrPC surface inh	BJeLR lethal	PrP UTR inh	PriA SSB inh	PfHsp40 yeast	RecA intein inh
CC[C@@]1(O)C(=O)OCc2c1cc1n(c2=O)Cc2cc3ccccc3nc2-1	.	91*	.	.	.	-13
Clc1cc2cccnc2c2ncccc12	16	.	-9	99*	116*	.
COc1ccc(F)c(C2C(C#N)=C(N)Oc3n[nH]c(C(C)(C)C)c32)c1 (stereo not drawn)	4	-10	-26	5	2	7
CC/C(=C/c1sc2ccc(C)cc2[n+]1CCO)SC	6	10	-14	-6	-1	34*
Cn1cccc(C(=O)NCc2cnn3ccccc23)c1=O	.	.	.	-3	.	.
C#CCSc1nnnn1-c1ccc(Br)c(C)c1	0	-13	-22	83*	1	3
CCOC(=O)N1CCN(C(=O)C(=O)Nc2ccc3nc4n(c(=O)c3c2)CCCCC4)CC1	-1	-3	-9	104*	0	2
Cc1nn(Cc2ccccc2Cl)c2sc(C(=O)NC(C)(C)C)cc12	7	1	4	-10	2	-3
C[C@](O)(CNS(=O)(=O)c1ccc(-n2cccn2)cc1)c1cc2ccccc2s1	.	.	.	4	.	.
COc1ccc(-n2ccnc2SCC(=O)Nc2ccc(Cl)cc2)cc1	.	.	.	49*	.	.
COc1ccccc1CCNC(=O)Cc1c(C)[nH]c(=O)[nH]c1=O	.	.	.	8	.	.
CCc1nc(N2CCN(C(=O)c3ccco3)CC2)c2c3c(sc2n1)CCCC3	-4	-4	-7	12	0	15
COc1ccc(C(=O)CN2CCN(CCN3C(=O)c4cccc5cccc(c45)C3=O)CC2)cc1	-26	2	-8	62*!	0	4
O=C(Cc1ccccc1)Nc1nnc(-c2ccc(Br)cc2)o1	.	.	.	3	.	.
COc1ccc(-n2ccnc2SCC(=O)Nc2cc(C)ccc2C)c(OC)c1	.	.	.	39*	.	.
CCCCNC(=S)NCc1ccc2c(c1)cc(C)n2C	9	-11	-37	83*	0	2
COc1ccc(/C=N\Nc2nc3ccc(Br)cc3c(-c3ccccc3)c2-c2cc(-c3ccccc3)c3cc(Br)ccc3n2)cc1OC	.	.	.	-10	.	.
O=C(NCCCn1ccnc1)Nc1ccc(F)c(Cl)c1	.	.	.	43	.	.
Cc1cc(C)c2nc(NNC(=O)c3ccc(S(=O)(=O)N4CCCC(C)C4)cc3)sc2c1 (stereo not drawn)	-1	6	7	0	97*	-6
O=C(CSc1nc2c(c(=O)[nH]1)CCCC2)Nc1ccc(Cl)cc1	.	.	.	-22	.	.
C[C@H](NS(=O)(=O)c1c(Cl)cccc1Cl)C(=O)NNC(=O)COc1ccccc1F	3	.	1	-1	50*	.
CCCCOc1ccc(C2=CSC3=NCCN23)cc1[N+](=O)[O-]	-8	0	-27	0	0	-1
Cc1cc(NC(=O)NCCCSc2nnnn2-c2ccccc2)no1	.	.	.	6	.	.
CC1=NN(c2ccc(C)cc2C)C(=O)C1C(c1ccccc1O)C1C(=O)N(c2ccc(C)cc2C)N=C1C (stereo not drawn)	5	5	-5	13	0	78*
Oc1ccc(C=Nc2cccc3ncccc23)c(O)c1	-4	-9	-11	96*	0	-1
SMILES	PrPC surface inh	BJeLR lethal	PrP UTR inh	PriA SSB inh	PfHsp40 yeast	RecA intein inh
Cc1ccn(-c2ccc(Nc3ccc(NC(=O)c4ccco4)cc3)nn2)n1	.	.	.	55*	.	.
CC(C)CC(NC(=O)CCl)c1ccccc1 (stereo not drawn)	1	-2	-15	-5	-1	44*
Cc1ccc(C(=O)NC(C)C(=O)NC2CCCCC2)cc1 (stereo not drawn)	.	.	.	6	.	.
COc1ccc(N2C[C@@H](CNS(=O)(=O)c3cc(OC)ccc3OC)CC2=O)cc1	.	.	.	1	.	.
O=C(N[C@H]1C=C[C@@H](O)CCCC1)OCc1ccccc1	.	.	.	-3	.	.
O=C(CSCc1ccccc1)N1CCC[C@H](Cc2nc(C3CC3)no2)C1	.	.	.	-12	.	.
Cc1cc(N)c2cccc(Cl)c2n1	.	.	.	-13	.	.
COC(=O)C1=C(c2ccc(F)cc2OCc2ccccc2)C[C@@H]2CC[C@H]1N2C(=O)NCc1ccc(N(C)C)cc1	9	.	-5	46*	0	.
